# According to PubChem BioAssay:
# Calls of active or inactive are those of the source.
# Assays:
# [1] = small molecules captured by biotinylated probe aFSTL3 – biochemical, small-molecule microarray, fluorescence 635/667, stem cell growth factor project, primary screen (AID 1064); details: higher = more signal;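 also: measures binding of the biotinylated anti-FSTL3 antibody to printed compounds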
# [2] = binders from COS7 lysate, DM2A8 probe, primary screen, torsin A project, cell lysate, small-molecule microarray, fluorescence 635/667 (AID 1065); details: higher = more signal, COS7 lysate expressing mutant human TOR1A
# [3] = small molecules captured by biotinylated probe aFGF2 – biochemical, small-molecule microarray, fluorescence 635/667, stem cell growth factor project, primary screen (AID 1067); details: higher = more signal;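 also: measures binding of biotinylated aFGF2 protein to printed compounds on slides; z-score merges feature fluorescence and signal-to-noise across triplicate slides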
# [4] = small molecules captured by biotinylated probe aFGF10 – biochemical, small-molecule microarray, fluorescence 635/667, stem cell growth factor project, primary screen (AID 1071); details: higher = more signal;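 also: score merges 667 nm spot intensity and signal to noise from triplicate slides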
# [5] = target: Neurogenic locus notch homolog protein 2 (Homo sapiens) (UniProt Q04721); assay: small molecules binding Notch2 protein – biochemical, small-molecule microarray, 635 nm fluorescence, stem cell growth factors, primary screen (AID 1073); details: higher = more signal
# Sequence of Neurogenic locus notch homolog protein 2 (Homo sapiens) (Q04721 whole entry, looked up, canonical isoform): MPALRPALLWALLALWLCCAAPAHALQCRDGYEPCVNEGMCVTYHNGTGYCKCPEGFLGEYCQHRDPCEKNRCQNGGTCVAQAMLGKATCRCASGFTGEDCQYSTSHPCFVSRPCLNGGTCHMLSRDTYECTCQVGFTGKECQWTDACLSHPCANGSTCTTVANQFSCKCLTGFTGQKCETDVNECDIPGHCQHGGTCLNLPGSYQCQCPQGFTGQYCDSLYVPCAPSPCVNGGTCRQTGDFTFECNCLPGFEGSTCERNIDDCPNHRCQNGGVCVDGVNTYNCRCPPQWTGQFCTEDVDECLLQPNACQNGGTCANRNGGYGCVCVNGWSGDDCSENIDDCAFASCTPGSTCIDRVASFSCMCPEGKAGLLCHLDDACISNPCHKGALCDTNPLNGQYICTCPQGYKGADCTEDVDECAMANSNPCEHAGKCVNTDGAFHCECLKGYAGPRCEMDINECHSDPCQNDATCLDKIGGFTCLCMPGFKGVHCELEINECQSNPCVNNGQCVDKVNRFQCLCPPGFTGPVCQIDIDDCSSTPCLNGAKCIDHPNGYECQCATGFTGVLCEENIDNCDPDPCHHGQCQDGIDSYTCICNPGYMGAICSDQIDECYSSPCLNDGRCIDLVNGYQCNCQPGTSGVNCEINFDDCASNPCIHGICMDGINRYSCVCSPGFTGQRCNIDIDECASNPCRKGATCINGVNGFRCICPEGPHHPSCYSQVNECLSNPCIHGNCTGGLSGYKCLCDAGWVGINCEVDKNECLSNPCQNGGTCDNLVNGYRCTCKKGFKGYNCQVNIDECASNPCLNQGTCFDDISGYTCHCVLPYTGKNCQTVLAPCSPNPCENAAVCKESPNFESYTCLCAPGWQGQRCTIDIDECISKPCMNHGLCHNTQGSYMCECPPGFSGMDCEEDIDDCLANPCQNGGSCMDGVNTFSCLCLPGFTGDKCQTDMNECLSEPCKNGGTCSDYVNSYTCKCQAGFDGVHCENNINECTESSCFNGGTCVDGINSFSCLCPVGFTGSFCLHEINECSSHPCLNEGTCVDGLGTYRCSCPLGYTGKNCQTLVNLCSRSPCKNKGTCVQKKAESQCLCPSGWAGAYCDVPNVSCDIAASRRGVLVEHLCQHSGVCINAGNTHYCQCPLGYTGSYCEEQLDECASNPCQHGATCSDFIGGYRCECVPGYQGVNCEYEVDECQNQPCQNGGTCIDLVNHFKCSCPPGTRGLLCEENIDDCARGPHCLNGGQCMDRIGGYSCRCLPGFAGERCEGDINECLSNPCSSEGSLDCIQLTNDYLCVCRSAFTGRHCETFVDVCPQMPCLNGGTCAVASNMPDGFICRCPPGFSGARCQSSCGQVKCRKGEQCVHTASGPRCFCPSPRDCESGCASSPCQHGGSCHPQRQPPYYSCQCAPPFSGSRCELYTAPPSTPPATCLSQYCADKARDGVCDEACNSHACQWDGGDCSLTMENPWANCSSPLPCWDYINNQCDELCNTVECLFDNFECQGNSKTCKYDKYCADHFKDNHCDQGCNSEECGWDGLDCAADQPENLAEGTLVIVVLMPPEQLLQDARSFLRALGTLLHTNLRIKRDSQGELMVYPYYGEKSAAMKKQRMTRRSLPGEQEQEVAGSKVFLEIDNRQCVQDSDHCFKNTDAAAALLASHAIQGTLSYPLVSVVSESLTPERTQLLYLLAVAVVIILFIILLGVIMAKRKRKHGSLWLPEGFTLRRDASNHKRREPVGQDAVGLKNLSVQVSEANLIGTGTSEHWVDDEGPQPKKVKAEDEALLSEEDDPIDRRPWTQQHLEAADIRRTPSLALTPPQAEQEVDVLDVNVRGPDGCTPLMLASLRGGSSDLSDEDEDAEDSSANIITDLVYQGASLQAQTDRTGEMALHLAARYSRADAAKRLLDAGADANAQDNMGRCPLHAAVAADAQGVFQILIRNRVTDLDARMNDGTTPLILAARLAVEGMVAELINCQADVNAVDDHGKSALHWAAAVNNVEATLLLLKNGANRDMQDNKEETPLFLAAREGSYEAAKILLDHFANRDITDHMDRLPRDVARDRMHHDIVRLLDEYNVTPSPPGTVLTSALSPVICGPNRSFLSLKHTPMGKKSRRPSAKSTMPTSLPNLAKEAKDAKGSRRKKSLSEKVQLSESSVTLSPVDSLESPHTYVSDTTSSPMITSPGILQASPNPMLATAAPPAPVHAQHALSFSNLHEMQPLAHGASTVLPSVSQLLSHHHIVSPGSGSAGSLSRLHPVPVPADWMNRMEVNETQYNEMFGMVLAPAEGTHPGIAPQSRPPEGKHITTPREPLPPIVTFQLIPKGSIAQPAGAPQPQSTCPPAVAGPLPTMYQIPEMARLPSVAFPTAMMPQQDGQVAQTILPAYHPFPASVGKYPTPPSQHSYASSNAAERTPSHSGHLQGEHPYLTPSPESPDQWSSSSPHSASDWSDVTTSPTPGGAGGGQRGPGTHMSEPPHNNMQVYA
# [6] = target: Pro-neuregulin-1, membrane-bound isoform (Homo sapiens) (UniProt Q02297); assay: small molecules binding neuregulin-1 protein – biochemical, small-molecule microarray, fluorescence 635/667, psychiatric disease protein project, primary screen (AID 1075); details: NRG1 binding, 635 nm fluorescence, higher = more signal;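 also: score combines 667 nm spot fluorescence with signal to noise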
# Sequence of Pro-neuregulin-1, membrane-bound isoform (Homo sapiens) (Q02297 whole entry, looked up, the tested form may be a part, canonical isoform): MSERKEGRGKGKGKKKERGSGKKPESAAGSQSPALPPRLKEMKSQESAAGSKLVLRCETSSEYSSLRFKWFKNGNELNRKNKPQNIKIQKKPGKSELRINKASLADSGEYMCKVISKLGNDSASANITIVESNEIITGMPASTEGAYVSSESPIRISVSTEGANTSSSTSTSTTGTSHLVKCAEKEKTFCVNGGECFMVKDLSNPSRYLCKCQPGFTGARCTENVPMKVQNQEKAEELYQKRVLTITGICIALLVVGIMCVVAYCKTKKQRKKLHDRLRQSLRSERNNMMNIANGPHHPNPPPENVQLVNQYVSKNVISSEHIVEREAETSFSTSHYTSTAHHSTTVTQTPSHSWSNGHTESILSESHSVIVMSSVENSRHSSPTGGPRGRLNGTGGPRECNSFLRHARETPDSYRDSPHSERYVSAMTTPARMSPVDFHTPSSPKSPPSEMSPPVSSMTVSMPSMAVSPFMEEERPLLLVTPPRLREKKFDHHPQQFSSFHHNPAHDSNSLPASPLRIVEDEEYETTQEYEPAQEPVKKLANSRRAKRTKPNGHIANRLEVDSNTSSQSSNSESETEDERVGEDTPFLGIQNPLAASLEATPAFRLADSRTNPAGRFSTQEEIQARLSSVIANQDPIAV
# [7] = test system: Neuregulin-1 EGF-like domain; assay: small molecules binding NRG1 EGF domain – biochemical, small-molecule microarray, 635 nm fluorescence, primary screen (AID 1081); details: higher = more signal;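 also: binding of the protein to compounds printed on small-molecule microarray slides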
# [8] = FRG1 expression reporter modulators in myotubes – cell-based, C2C12 myotubes, firefly/Renilla luciferase, luminescence, FRG1 inhibition for FSHD, primary screen (AID 1084); details: FRG1 promoter luciferase, higher = more signal, called active from +8 up or from −8 down
# [9] = small molecules captured by biotinylated probe aFST – biochemical, small-molecule microarray, fluorescence 635/667, stem cell growth factor project, primary screen (AID 1086); details: higher = more signal;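 also: score merges 667 nm fluorescence with signal-to-noise of each printed compound spot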
# [10] = binders of probe aHhip on microarray, primary screen, stem cell growth factor project, biochemical, small-molecule microarray, fluorescence 635/667 (AID 1087); details: higher = more signal;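 also: score merges spot fluorescence at 667nm with spot signal to noise ratio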
# [11] = test system: PRMT1 (protein arginine N-methyltransferase 1); assay: small molecules binding arginine methyltransferase PRMT1 – biochemical, small-molecule microarray, 635 nm fluorescence, primary screen (AID 1088); details: higher = more signal;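 also: binding of Prmt1 protein to compounds spotted on small-molecule microarray slides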
# [12] = growth effects on S. cerevisiae YJM789 – YJM789 clinical isolate, OD600, 24 h, basal, primary screen (AID 1089); details: higher = more signal, called active from +8 up or from −8 down;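 also: growth of clinical yeast isolate S. cerevisiae YJM 789 seeded 1000 cells per well; test concentration not given here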
# [13] = S. pombe growth modifiers, basal conditions – strain 972, OD600, 24 h, no modulator, primary screen (AID 1090);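 also: basal condition with compound alone and no growth modifier present; test concentration not given here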; details: S. pombe 972 growth, higher = more signal, called active from +8 up or from −8 down
# [14] = budding yeast growth modifiers under rapamycin – strain BY4716, OD600, 96 h, primary screen (AID 1091); also: test concentration not given here; details: S. cerevisiae BY4716 + rapamycin, higher = more signal, called active from +8 up or from −8 down
# [15] = target: Torsin-1A-interacting protein 2 (Homo sapiens) (UniProt Q8NFQ8); assay: small molecules binding lysate-expressed LULL1 – cell lysate, human LULL1 lysate, 635/667 nm fluorescence, primary screen (AID 1092); details: small-molecule microarray, hLULL1 lysate binding, 635 nm fluorescence; higher = more signal;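 also: probe is lysate of COS7 cells overexpressing human LULL1; score merges per-feature 667 nm fluorescence with signal-to-noise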
# Sequence of Torsin-1A-interacting protein 2 (Homo sapiens) (Q8NFQ8 whole entry, looked up): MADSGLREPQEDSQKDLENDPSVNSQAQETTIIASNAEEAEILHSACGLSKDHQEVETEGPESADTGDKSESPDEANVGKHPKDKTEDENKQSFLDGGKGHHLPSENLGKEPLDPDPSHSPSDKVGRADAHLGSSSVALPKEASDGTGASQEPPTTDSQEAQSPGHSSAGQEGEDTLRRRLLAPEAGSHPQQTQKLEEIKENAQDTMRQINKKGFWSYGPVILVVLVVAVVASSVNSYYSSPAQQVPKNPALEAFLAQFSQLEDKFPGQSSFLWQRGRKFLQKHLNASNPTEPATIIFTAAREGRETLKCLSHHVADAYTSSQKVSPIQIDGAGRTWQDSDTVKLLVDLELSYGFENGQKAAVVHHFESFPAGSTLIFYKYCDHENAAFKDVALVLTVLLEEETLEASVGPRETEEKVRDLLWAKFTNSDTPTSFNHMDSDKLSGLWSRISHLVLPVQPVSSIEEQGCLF
# [16] = optical density change of DRC41 E. coli – strain DRC41, OD650, 24 h, E. coli filamentation project, primary screen (AID 1093);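 also: MC1000 strain lacking acrAB efflux and sulA so SOS filamentation is blocked; test concentration not given here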; details: E. coli DRC41 growth, higher = more signal, called active from +8 up or from −8 down
# [17] = probe aLefty2 binding to arrayed compounds – biochemical, biotinylated probe, 635/667 nm fluorescence, primary screen (AID 1094); details: small-molecule microarray, higher = more signal;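 also: score merges spot fluorescence near 667 nm with spot signal-to-noise ratio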
# [18] = test system: Noggin (protein binding on small-molecule microarray); assay: small molecules binding Noggin protein – biochemical, 635/667 nm fluorescence, primary screen (AID 1095); details: 635 nm fluorescence, higher = more signal;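 also: score merges 667 nm feature fluorescence with signal to noise over triplicate slides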
# [19] = target: Neurogenic locus notch homolog protein 3 (Homo sapiens) (UniProt Q9UM47); assay: small molecules binding NOTCH3 protein – biochemical, 635/667 nm fluorescence, primary screen (AID 1096); details: small-molecule microarray, 635 nm fluorescence, higher = more signal
# [20] = probe aEGFR binding to arrayed compounds – biochemical, biotinylated probe, 635/667 nm fluorescence, primary screen (AID 1097); details: small-molecule microarray, higher = more signal;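 also: probe is a biotinylated anti-EGFR antibody binding compounds printed on slides; score combines fluorescence near 667 nm and signal to noise of each spot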
Compound,composite z-score [1],composite z-score [2],composite z-score [3],composite z-score [4],composite z-score [5],composite z-score [6],composite z-score [7],z-score [8],composite z-score [9],composite z-score [10],composite z-score [11],z-score [12],z-score [13],z-score [14],composite z-score [15],z-score [16],composite z-score [17],composite z-score [18],composite z-score [19],composite z-score [20]
COc1ccc([Si](C)(C)[C@@H]2[C@@H](CC(=O)N3Cc4ccccc4C[C@H]3CO)O[C@]3(C(=O)N(C)c4c(Br)cc(C)cc43)[C@H]2C)cc1,-0.184,1.03,-0.083,0.441,0.557,0.815,1.12,-3.35 (inactive),0.16,-0.0672,1.54,-0.069 (inactive),1.2 (inactive),2.03 (inactive),1.84,0.064 (inactive),-0.174,1.55,1.12,-0.0409
O=C1C2C=CC(C(O)c3ccc(F)cc3)N(Nc3ccccc3F)C2C(=O)N1c1ccccc1 (stereo not given),0.185,-0.333,0.124,0.439,1.16,1.99,1.23,-1.43 (inactive),0.886,0.21,0.778,0.105 (inactive),-0.268 (inactive),0.0787 (inactive),3.48,-0.42 (inactive),0.0224,-0.503,1.13,-0.0549
COC(=O)[C@@]1(Cc2ccc(F)cc2)[C@H]2c3cc(C(=O)N(C)C)n(Cc4nc5ccccc5[nH]4)c3C[C@H]2CN1C(=O)c1ccccc1,0.258,-1.35,0.349,0.841,1.66,2.13,1.13,-0.169 (inactive),1.36,-0.139,0.173,0.37 (inactive),0.821 (inactive),-0.444 (inactive),3.36,-0.373 (inactive),0.341,-0.138,1.08,0.191
CCCCCN1CC=CC23O[C@@H]4/C=C\CCCOC(=O)C4[C@H]2C(=O)N(CCCO)[C@@H]3C1=O (stereo not given in full),-0.181,1.14,-0.156,0.116,-0.573,0.753,1.47,-0.16 (inactive),-0.533,-0.11,0.83,-1.03 (inactive),-0.81 (inactive),-1.67 (inactive),3.58,2.35 (inactive),-0.135,-0.103,0.165,-0.186
CN1C2C=C(CCCO)C(C3C(=O)N(C(N)=O)C(=O)C32)C1c1ccc(CN2CCCC2)cc1 (stereo not given),0.0355,-0.214,-0.143,-0.0598,-0.851,-0.612,-0.24,0.75 (inactive),-0.887,0.141,-0.378,-1.64 (inactive),0.715 (inactive),-0.55 (inactive),-0.736,0.194 (inactive),-0.253,-0.354,-0.615,-0.242
CC(C)C[C@@H]1NC(=O)[C@H]2C[C@@H](C(=O)NCCCCCCN(C)C)[C@@H](c3ccc(O)cc3)N2C1=O,-0.0795,1.44,-0.0366,1.16,0.285,0.717,1.48,3.69 (inactive),0.0151,0.0274,1.56,-0.924 (inactive),-0.48 (inactive),-0.734 (inactive),3.1,-0.613 (inactive),0.0829,0.248,1.14,0.122
O=C(O)[C@@]1(CCS(=O)(=O)c2ccccc2)COC(c2ccc(OCCCO)cc2)=N1,0.803,-0.715,-0.196,-0.0573,-0.243,0.964,1.35,0.143 (inactive),-0.0694,0.35,-0.16,0.608 (inactive),-2.3 (inactive),-0.717 (inactive),2.76,-0.16 (inactive),0.188,-0.754,-0.395,-0.0828
CC(C)(C)OC(=O)CC[C@@]1(C(=O)NCCN2CCOCC2)N=C(c2ccc(OCCCO)cc2)O[C@@H]1c1ccccc1N=[N+]=[N-],0.793,0.122,0.0789,1.01,1.49,1.56,1.32,4.07 (inactive),1.67,0.232,1.45,-0.174 (inactive),-0.182 (inactive),-0.336 (inactive),3.09,-0.115 (inactive),0.591,-0.0404,1.11,0.171
O=C1c2ccccc2[C@@]2(Cc3ccccc3N(CCN3CCOCC3)C2=O)[C@H](c2ccc(CO)cc2)N1Cc1ccccc1,-0.0459,-0.374,-0.166,-0.318,-0.933,-0.561,-0.86,-0.0352 (inactive),-0.0633,-0.0618,1.08,-0.338 (inactive),0.047 (inactive),-1.78 (inactive),1.4,0.959 (inactive),-0.156,-0.0855,-0.038,-0.172
O=C1C2C=CC(C(O)C3CCCCC3)N(Nc3ccc([N+](=O)[O-])cc3)C2C(=O)N1c1ccccc1 (stereo not given),0.274,0.167,0.0333,0.239,-0.795,1.33,1.18,-1.48 (inactive),-0.688,-0.236,1.56,0.139 (inactive),0.341 (inactive),3.55 (inactive),3.19,-1.15 (inactive),-0.314,-0.995,-0.273,-0.226
